# Experimental data published in PubChem BioAssay (NCATS).
# Records with an inconclusive call do not appear. A call without a number means that no potency is given here. The source made the active and inactive calls. Unless noted, calls come from the whole dose curve.
# Key:
# [1] = qHTS for Inhibitors of the Functional Ribonucleoprotein Complex (vRNP) of Lassa (LASV) Arenavirus: LASV Primary Screen - GLuc reporter signal (AID 1347082; calls by dose curve; tested in HEK293 reporter line; note: nearly all actives have a fitted effect of over 60% in size; note: potency is the fitted concentration of half-maximal effect)
# [2] = qHTS for Inhibitors of the Functional Ribonucleoprotein Complex (vRNP) of Lassa (LASV) Arenavirus: Viability assay - alamar blue signal for LASV Primary Screen (AID 1347083; calls by dose curve; tested in HEK293 reporter line; note: series mostly up to about 57 µM; nearly all actives have a fitted effect of over 80% in size)
# [3] = target: Nucleoprotein (Lymphocytic choriomeningitis virus (strain Armstrong)) (UniProt P09992); test: qHTS for Inhibitors of the Functional Ribonucleoprotein Complex (vRNP) of Lymphocytic Choriomeningitis Arenaviruses (LCMV): LCMV Primary Screen - GLuc reporter signal (AID 1347086); note: nearly all actives have a fitted effect of over 70% in size; note: potency is the fitted concentration of half-maximal effect
# [4] = qHTS for Inhibitors of the Functional Ribonucleoprotein Complex (vRNP) of Lymphocytic Choriomeningitis Arenaviruses (LCMV): Viability assay - alamar blue signal for LCMV Primary Screen (AID 1347085; calls by dose curve; tested in HEK293 reporter line; note: nearly all actives have a fitted effect of over 80% in size; note: potency is the fitted concentration of half-maximal effect)
# [5] = qHTS of pediatric cancer cell lines to identify multiple opportunities for drug repurposing: Primary screen for DAOY cells (AID 1347090; active = well fitted curve in the direction sought with a large enough effect; an effect the other way counts as inactive or inconclusive; note: nearly all actives have a fitted effect of over 55% in size; note: potency is the fitted concentration of half-maximal effect)
# Summary of the method: (§1)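 Cell viability, CellTiter-Glo luminescence; 500-1,000 cells/well, 8- or 11-point titration, 48 h compound exposure at 37 degrees C, 5% CO2. Controls: DMSO neutral, bortezomib 2.3 µM final as positive.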
# [6] = qHTS of pediatric cancer cell lines to identify multiple opportunities for drug repurposing: Primary screen for SK-N-MC cells (AID 1347093; active = well fitted curve in the direction sought with a large enough effect; an effect the other way counts as inactive or inconclusive; note: potency is the fitted concentration of half-maximal effect)
# Summary of the method: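 Metabolically active cells were quantified by ATP-dependent luminescence (CellTiter-Glo, 15 min at room temperature) following 48 h treatment. Cells had been plated at 500-1,000 per well and settled for 5 h beforehand.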
# [7] = qHTS of pediatric cancer cell lines to identify multiple opportunities for drug repurposing: Primary screen for BT-37 cells (AID 1347094; active = well fitted curve in the direction sought with a large enough effect; an effect the other way counts as inactive or inconclusive; note: potency is the fitted concentration of half-maximal effect)
# Summary of the method: (§2)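 Phenotypic viability qHTS, 48 h compound exposure, CellTiter-Glo luminescence read-out; multi-concentration dosing so that potency and efficacy derive directly from the primary screen's curves.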
# [8] = qHTS of pediatric cancer cell lines to identify multiple opportunities for drug repurposing: Primary screen for TC32 cells (AID 1347089; active = well fitted curve in the direction sought with a large enough effect; an effect the other way counts as inactive or inconclusive; note: nearly all actives have a fitted effect of over 60% in size)
# Summary of the method: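 Luminescent CellTiter-Glo read-out of metabolically active TC32 cells after 48 h compound exposure. Primary: MIPE 11-point, 0.78 nM–46 µM; NPC 8-point, 0.59 nM–46 µM. Confirmatory: 11-point dilutions.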
# [9] = qHTS of pediatric cancer cell lines to identify multiple opportunities for drug repurposing: Primary screen for SJ-GBM2 cells (AID 1347091; active = well fitted curve in the direction sought with a large enough effect; an effect the other way counts as inactive or inconclusive; note: potency is the fitted concentration of half-maximal effect)
# Summary of the method: as §1
# [10] = qHTS of pediatric cancer cell lines to identify multiple opportunities for drug repurposing: Primary screen for A673 cells (AID 1347092; active = well fitted curve in the direction sought with a large enough effect; an effect the other way counts as inactive or inconclusive; note: nearly all actives have a fitted effect of over 45% in size)
# Summary of the method: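 A673 cells (500-1,000 cells/well in growth media) were pre-incubated 5 h at 37 degrees C, then exposed to compounds for 48 h. Viability was read as CellTiter-Glo luminescence; concentration-response curves came directly from the primary screen.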
# [11] = qHTS of pediatric cancer cell lines to identify multiple opportunities for drug repurposing: Primary screen for NB-EBc1 cells (AID 1347095; active = well fitted curve in the direction sought with a large enough effect; an effect the other way counts as inactive or inconclusive; note: potency is the fitted concentration of half-maximal effect)
# Summary of the method: as §2
# [12] = qHTS of pediatric cancer cell lines to identify multiple opportunities for drug repurposing: Primary screen for U-2 OS cells (AID 1347096; active = well fitted curve in the direction sought with a large enough effect; an effect the other way counts as inactive or inconclusive; note: nearly all actives have a fitted effect of over 50% in size)
# Summary of the method: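 Cells (500-1,000/well) rested 5 h, then received compounds for 48 h; metabolically active cells were measured by CellTiter-Glo luminescence. Final concentrations spanned up to 46 µM (MIPE, 11-point) or 0.59 nM-46 µM (NPC, 8-point) in primary screens, 11-point in follow-ups.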
# Nucleoprotein (Lymphocytic choriomeningitis virus (strain Armstrong)), sequence (P09992 whole entry, looked up): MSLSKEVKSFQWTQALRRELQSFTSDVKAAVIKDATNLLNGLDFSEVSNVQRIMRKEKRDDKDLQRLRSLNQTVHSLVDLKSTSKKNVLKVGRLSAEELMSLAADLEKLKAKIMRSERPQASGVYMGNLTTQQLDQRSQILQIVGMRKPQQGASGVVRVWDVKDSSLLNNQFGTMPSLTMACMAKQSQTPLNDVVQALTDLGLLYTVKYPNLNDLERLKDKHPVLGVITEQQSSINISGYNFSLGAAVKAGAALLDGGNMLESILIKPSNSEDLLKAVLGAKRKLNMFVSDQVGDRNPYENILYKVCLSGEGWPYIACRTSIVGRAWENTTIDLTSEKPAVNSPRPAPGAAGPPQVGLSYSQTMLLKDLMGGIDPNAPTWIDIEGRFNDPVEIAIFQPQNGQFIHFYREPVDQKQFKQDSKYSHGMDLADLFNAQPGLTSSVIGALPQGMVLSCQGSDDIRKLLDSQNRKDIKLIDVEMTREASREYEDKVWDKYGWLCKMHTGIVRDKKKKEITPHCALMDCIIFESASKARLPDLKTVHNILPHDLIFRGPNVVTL
structure (smiles),measurement,setting,value
COC(=O)C1=C(C)NC(C)=C(C(=O)OCCCN2CCC(c3ccccc3)(c3ccccc3)CC2)C1c1cccc([N+](=O)[O-])c1 (centres undefined),Potency,[1],inactive
same,Potency,[2],inactive
same,Potency,[3],inactive
CCCCCCCCCCCC[N+](C)(C)CCOc1ccccc1,Potency,[1],inactive
same,Potency,[2],inactive
same,Potency,[4],inactive
same,Potency,[3],inactive
same,Potency,[5],26.6 µM (active)
same,Potency,[6],6.68 µM (active)
same,Potency,[7],30.9 µM (active)
CN1C(=O)CN=C(c2ccccc2)c2cc([N+](=O)[O-])ccc21,Potency,[1],inactive
same,Potency,[2],inactive
same,Potency,[4],inactive
same,Potency,[3],inactive
same,Potency,[8],inactive
same,Potency,[5],inactive
same,Potency,[9],inactive
same,Potency,[10],inactive
same,Potency,[7],inactive
same,Potency,[11],inactive
same,Potency,[12],inactive
O=c1[nH]c2cc(Cl)ccc2n1C1CCNCC1,Potency,[1],inactive
same,Potency,[2],inactive
same,Potency,[4],inactive
same,Potency,[3],inactive
same,Potency,[8],inactive
same,Potency,[5],inactive
same,Potency,[9],inactive
same,Potency,[10],inactive
same,Potency,[6],inactive
same,Potency,[7],inactive
same,Potency,[11],inactive
CCS(=O)(=O)C(C)(C)S(=O)(=O)CC,Potency,[1],inactive
same,Potency,[2],inactive
same,Potency,[4],inactive
same,Potency,[3],inactive
same,Potency,[8],inactive
same,Potency,[5],inactive
same,Potency,[9],inactive
same,Potency,[10],inactive
same,Potency,[6],inactive
same,Potency,[7],inactive
same,Potency,[11],inactive
same,Potency,[12],inactive
O=C1OC2(c3ccccc31)c1cc(I)c(O)c(I)c1Oc1c2cc(I)c(O)c1I,Potency,[1],inactive
same,Potency,[2],inactive
same,Potency,[3],inactive
CCNc1nc(Cl)nc(NCC)n1,Potency,[1],inactive
same,Potency,[2],inactive
same,Potency,[4],inactive
same,Potency,[3],inactive
same,Potency,[8],inactive
same,Potency,[5],inactive
same,Potency,[9],inactive
same,Potency,[10],inactive
same,Potency,[6],inactive
same,Potency,[7],inactive
same,Potency,[11],inactive
CC(=O)N(CC(=O)N(C)C)c1ccccc1,Potency,[1],inactive
same,Potency,[2],inactive
same,Potency,[3],inactive
COc1ccc(CCN2CCC(Nc3nc4ccccc4n3Cc3ccc(F)cc3)CC2)cc1,Potency,[1],inactive
same,Potency,[2],inactive
same,Potency,[3],inactive
COc1cc(N)c(Cl)cc1C(=O)NC1CCN(Cc2ccccc2)CC1,Potency,[1],inactive
same,Potency,[4],inactive
same,Potency,[3],inactive
CCOC(=O)[C@H](CCc1ccccc1)N[C@@H](C)C(=O)N(CC(=O)O)C1Cc2ccccc2C1,Potency,[1],inactive
same,Potency,[4],inactive
same,Potency,[3],inactive
O=C(O)c1cccc(-c2noc(-c3ccccc3F)n2)c1,Potency,[1],inactive
same,Potency,[2],inactive
same,Potency,[3],inactive
Cc1nnc2n1-c1sc(CCc3ccc(CC(C)C)cc3)cc1C(c1ccccc1Cl)=NC2C (centres undefined),Potency,[1],inactive
same,Potency,[2],inactive
same,Potency,[9],26.6 µM (active)
CN(C)CC/C=C1\c2ccccc2Sc2ccc(Cl)cc21,Potency,[1],inactive
same,Potency,[4],inactive
same,Potency,[3],inactive
CC1(C)O[C@@H]2C[C@H]3[C@@H]4CCC5=CC(=O)CC[C@]5(C)[C@@]4(F)[C@@H](O)C[C@]3(C)[C@]2(C(=O)CCl)O1,Potency,[1],inactive
same,Potency,[2],inactive
same,Potency,[3],inactive
COC[C@@H](c1ccc(C(F)(F)F)cc1)N1CCN(C2(C)CCN(C(=O)c3c(C)ncnc3C)CC2)C[C@H]1C,Potency,[1],inactive
same,Potency,[4],38.5 µM (active)
CCC(=O)O[C@]1(C(=O)CCl)[C@@H](C)C[C@H]2[C@@H]3CCC4=CC(=O)C=C[C@]4(C)[C@@]3(F)[C@@H](O)C[C@@]21C,Potency,[1],inactive
same,Potency,[4],inactive
same,Potency,[3],inactive
COc1ccc(-c2nc3ccc(C4=NNC(=O)CC4C)cc3[nH]2)cc1 (centres undefined),Potency,[1],inactive
same,Potency,[3],inactive
O=c1[nH]c2ccccc2n1CCCN1CCN(C(c2ccccc2)c2ccccc2)CC1,Potency,[1],inactive
same,Potency,[2],inactive
same,Potency,[3],inactive
CCN(CC)CCOc1ccc(C(O)(Cc2ccc(Cl)cc2)c2ccc(C)cc2)cc1 (centres undefined),Potency,[1],inactive
same,Potency,[4],inactive
same,Potency,[3],inactive
CCOC(=O)Nc1ccc(NCc2ccc(F)cc2)nc1N,Potency,[1],inactive
same,Potency,[4],inactive
same,Potency,[3],inactive
CN1CCC(Nc2ncc3ncnc(Nc4ccc(F)c(Cl)c4)c3n2)CC1,Potency,[1],inactive
same,Potency,[4],inactive
same,Potency,[3],inactive
c1ccc(CC2=NCCN2)cc1,Potency,[1],inactive
same,Potency,[2],inactive
same,Potency,[3],inactive
O=C(CCCN1CCN(c2ccc(F)cc2)CC1)NC1c2ccccc2CSc2ccccc21 (centres undefined),Potency,[1],24.3 µM (active)
same,Potency,[4],inactive
Clc1ccc(Nc2nnc(Cc3ccncc3)c3ccccc23)cc1,Potency,[1],inactive
same,Potency,[4],inactive
same,Potency,[3],inactive
CC(NCCC(c1ccccc1)c1ccccc1)c1ccccc1 (centres undefined),Potency,[1],inactive
same,Potency,[4],inactive
CCO[C@@H]1O[C@H](C(COCc2ccccc2)OCc2ccccc2)[C@H](OCc2ccccc2)[C@H]1O (some centres undefined),Potency,[1],inactive
same,Potency,[4],inactive
same,Potency,[3],inactive
O=Cc1ccc(O)c(O)c1O,Potency,[1],inactive
same,Potency,[4],inactive
same,Potency,[3],inactive
O=C(Nc1ccc([N+](=O)[O-])cc1Cl)c1cc(Cl)ccc1O,Potency,[1],inactive
same,Potency,[4],inactive
O=c1[nH]c(=O)n([C@H]2C[C@H](O)[C@@H](CO)O2)cc1C(F)(F)F,Potency,[1],inactive
same,Potency,[4],15.8 µM (active)
same,Potency,[3],inactive
C=C[C@@]1(C)CC(=O)[C@]2(O)[C@@]3(C)[C@@H](O)CCC(C)(C)[C@@H]3[C@H](O)[C@H](OC(C)=O)[C@@]2(C)O1,Potency,[1],inactive
same,Potency,[2],inactive
same,Potency,[3],inactive
O=C(CS)Nc1ccccc1,Potency,[1],inactive
same,Potency,[2],inactive
same,Potency,[3],inactive
CCCCOc1ccc(CC(=O)NO)cc1,Potency,[1],inactive
same,Potency,[4],inactive
same,Potency,[3],inactive
CN1CCC(=C2c3ccccc3CCc3cccnc32)CC1,Potency,[1],inactive
same,Potency,[2],inactive
same,Potency,[3],inactive
CN1CCC(=C2c3ccccc3CC(=O)c3sccc32)CC1,Potency,[1],inactive
same,Potency,[4],inactive
same,Potency,[3],inactive
COc1ccc(OC(=O)N(CC(=O)O)Cc2ccc(OCCc3nc(-c4ccccc4)oc3C)cc2)cc1,Potency,[1],inactive
same,Potency,[4],inactive
same,Potency,[3],inactive
N[C@@H](Cc1cc(I)c(O)c(I)c1)C(=O)O,Potency,[1],inactive
same,Potency,[2],inactive
same,Potency,[3],inactive
CCCCCCCCCCCCCCCC[N+](C)(C)Cc1ccccc1,Potency,[1],inactive
same,Potency,[4],inactive
CN(C)CCN(Cc1ccc(Cl)cc1)c1ccccn1,Potency,[1],inactive
same,Potency,[4],inactive
same,Potency,[3],inactive
O=C(N[C@@H]1N=C(c2ccccc2F)c2cccc3c2N(CC3)C1=O)c1cc2ccccc2[nH]1,Potency,[1],inactive
same,Potency,[4],inactive
same,Potency,[3],inactive
same,Potency,[8],inactive
same,Potency,[9],inactive
same,Potency,[7],inactive
same,Potency,[11],inactive
same,Potency,[12],inactive
COc1ccc2cc3[n+](cc2c1OC)CCc1cc2c(cc1-3)OCO2,Potency,[1],27.3 µM (active)
same,Potency,[4],inactive
same,Potency,[3],19.3 µM (active)
O=C(NOCC1CC1)c1ccc(F)c(F)c1Nc1ccc(I)cc1Cl,Potency,[1],inactive
same,Potency,[4],inactive
same,Potency,[3],inactive
C[C@@H]1CN(CCCn2c3ccccc3c3ccccc32)C[C@H](C)N1,Potency,[1],inactive
same,Potency,[4],inactive
same,Potency,[3],inactive
O=S(=O)(O)NC1CCCCC1,Potency,[1],inactive
same,Potency,[4],inactive
same,Potency,[3],inactive
CCCOc1ccc2nc(NC(=O)OC)[nH]c2c1,Potency,[1],inactive
same,Potency,[4],0.0172 µM (active)
same,Potency,[3],inactive
CC/C(=C(/CC)c1ccc(O)cc1)c1ccc(O)cc1,Potency,[1],inactive
same,Potency,[4],inactive
CCOC(=O)c1ccc(C#Cc2ccc3c(c2)C(C)(C)CCS3)nc1,Potency,[1],inactive
same,Potency,[2],inactive
same,Potency,[3],inactive
CCO[C@H]1O[C@@H]2OC3(C)CC[C@H]4[C@H](C)CC[C@@H]([C@H]1C)[C@@]24OO3,Potency,[9],inactive
C[C@H](CN1CCOCC1)C(C(=O)N1CCCC1)(c1ccccc1)c1ccccc1,Potency,[11],inactive
CN(C)C(=S)SSC(=S)N(C)C,Potency,[11],9.44 µM (active)
